# ChEMBL document CHEMBL1201862, “PubChem BioAssay data set” (2004)
# In all, about 400,000 compounds went through this assay and about 2,100 (0.53%) were called active. Inconclusive results (about 14%) are left out. No rule for the calls is given here. Only a selection was taken, and actives are over-represented in it overall.
# Molecular target: Ataxin-2 (Homo sapiens) (UniProt Q99700)
# Test: qHTS for Inhibitors of ATXN expression.
# Assay type: functional
# Ataxin-2 (Homo sapiens), sequence (Q99700 whole entry): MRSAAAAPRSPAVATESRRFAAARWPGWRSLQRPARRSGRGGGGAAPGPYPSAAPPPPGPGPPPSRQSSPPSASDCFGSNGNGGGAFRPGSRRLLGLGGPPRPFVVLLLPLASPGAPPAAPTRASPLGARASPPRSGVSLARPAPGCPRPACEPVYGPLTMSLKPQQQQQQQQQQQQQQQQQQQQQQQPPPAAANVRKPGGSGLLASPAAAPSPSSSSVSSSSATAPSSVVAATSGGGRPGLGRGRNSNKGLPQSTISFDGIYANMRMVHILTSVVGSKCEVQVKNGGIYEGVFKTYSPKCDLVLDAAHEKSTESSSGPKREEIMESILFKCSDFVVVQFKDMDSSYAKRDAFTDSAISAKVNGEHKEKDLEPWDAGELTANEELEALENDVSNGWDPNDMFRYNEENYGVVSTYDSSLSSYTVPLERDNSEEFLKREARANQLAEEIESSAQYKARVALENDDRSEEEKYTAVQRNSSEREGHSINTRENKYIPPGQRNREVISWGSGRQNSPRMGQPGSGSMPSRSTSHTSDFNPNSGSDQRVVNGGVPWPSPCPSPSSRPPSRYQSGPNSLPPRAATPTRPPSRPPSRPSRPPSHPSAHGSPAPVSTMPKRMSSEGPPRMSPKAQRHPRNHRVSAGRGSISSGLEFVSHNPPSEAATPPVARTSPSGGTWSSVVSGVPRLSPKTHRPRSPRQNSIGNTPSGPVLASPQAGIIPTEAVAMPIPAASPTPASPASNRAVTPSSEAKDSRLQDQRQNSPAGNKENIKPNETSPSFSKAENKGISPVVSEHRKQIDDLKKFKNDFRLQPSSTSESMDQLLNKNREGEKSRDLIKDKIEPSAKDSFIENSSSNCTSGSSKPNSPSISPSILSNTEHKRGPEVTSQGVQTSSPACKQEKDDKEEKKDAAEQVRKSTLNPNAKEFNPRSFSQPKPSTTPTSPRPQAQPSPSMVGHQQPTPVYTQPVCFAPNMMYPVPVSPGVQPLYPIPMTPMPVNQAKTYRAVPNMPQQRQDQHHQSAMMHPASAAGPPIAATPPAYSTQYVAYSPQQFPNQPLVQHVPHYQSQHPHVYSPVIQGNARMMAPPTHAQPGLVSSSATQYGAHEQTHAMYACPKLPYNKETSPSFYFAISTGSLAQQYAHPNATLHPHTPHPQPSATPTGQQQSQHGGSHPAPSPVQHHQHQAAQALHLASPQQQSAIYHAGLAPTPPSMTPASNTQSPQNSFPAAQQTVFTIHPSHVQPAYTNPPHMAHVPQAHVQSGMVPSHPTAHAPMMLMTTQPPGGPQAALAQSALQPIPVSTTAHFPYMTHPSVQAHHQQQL
row,SMILES,Potency
1,CC(C)(C)C(=O)/C=c1\s/c(=C\c2ccc(-c3ccc([N+](=O)[O-])cc3)o2)c(=O)n1CC(=O)NC(N)=O,inactive
2,COC(=O)c1sc(-c2ccc(Cl)cc2)cc1NC(=O)/C=C/C(=O)O,28.2 µM (active)
3,C[C@@H]1CN([C@@H](C)CO)C(=O)c2cccc(NC(=O)C3CCCCC3)c2O[C@@H]1CN(C)Cc1ccc(Cl)c(Cl)c1,35.5 µM (active)
4,CCO/C=C1/C(=O)N(c2ccccc2OC)C(=O)c2ccccc21,inactive
5,Cc1cccc(C)c1NC(=O)NC1(C(=O)N2CCCCC2)CCCCC1,inactive
6,O=C1C=CC(=O)N1CCCCCCN1C(=O)C=CC1=O,25.1 µM (active)
7,Cc1cc(C)c2oc(C(=O)N3CCN(C)CC3)cc(=O)c2c1,inactive
8,CN(C)c1c2ccccc2nc2c(F)c(F)c(F)c(F)c12,inactive
9,Cc1nc2ccccc2c2c(N)c3ccccc3n12,inactive
10,CN(C(=O)CSc1nnc(-c2cccs2)n1N)c1ccccc1,inactive
11,CC(=O)N1CCc2c(sc3c2c(=O)n(-c2ccccc2Cl)c(=O)n3Cc2cccc(C)c2)C1,35.5 µM (active)
12,COc1cccc(-c2nn(-c3ccccc3)cc2CN(C)Cc2c(C)nc3ccccn23)c1,39.8 µM (active)
13,C#CCN(C[C@H]1[C@H](OC(=O)NC2CCCC2)[C@H](OC(=O)NC2CCCC2)C[C@@H](C(=O)OC)[C@H]1C(=O)OC)S(=O)(=O)c1ccc(C)cc1,39.8 µM (active)
14,CCn1c(SCc2ccc(F)cc2)nc2c(c1=O)SCC2,inactive
15,N#Cc1c(-c2ccc(Cl)cc2)c2c([nH]c1=O)-c1ccccc1OC2,inactive
16,Cc1c(N=C2N=C(NC(=O)c3ccc(F)cc3)c3ccccc32)c(=O)n(-c2ccccc2)n1C,inactive
17,Oc1ncnc2sc3c(c12)CN(Cc1ccccc1)CC3,inactive
18,O=C1N/C(=C/c2cccn2-c2ccc(F)cc2)C(=O)N1Cc1ccccc1,inactive
19,CCCCC[C@H](O)/C=C/[C@H]1CCC(=O)[C@@H]1CCCCCCC(=O)N1CCCCC1CO (stereo partly specified),39.8 µM (active)
20,Nc1c(C(=O)Nc2ccccc2F)sc2nc(-c3ccco3)ccc12,inactive
21,CC(C)c1cc(=O)oc2c3c4c(cc12)CCCN4CCC3,inactive
22,O=C(COC(=O)Cc1c[nH]c2ccccc12)Nc1cc(S(=O)(=O)N2CCOCC2)ccc1Cl,inactive
23,COC(=O)[C@@H]1C[C@]2(OC(=O)c3ccccc3)C=CC(=O)C[C@@H]2N1C(=O)OCc1ccccc1,25.1 µM (active)
24,CC(=O)C1CCC2C3CC=C4CC(SC(=N)N)CCC4(C)C3CCC12C (stereo unspecified),37.7 µM (active)
25,CCOC(=O)c1c(-c2ccc(C)cc2)csc1NC(=O)/C(C#N)=C/c1ccc(O)c(OC)c1,inactive
26,O=C(NC1CCCCC1)c1cccc2c1C(=O)c1ccc(N3CCC(Cc4ccccc4)CC3)cc1S2(=O)=O,inactive

row,SMILES,Potency
1,Cc1cccn2c(=O)c3cc(C(=O)N4CCCCC4)sc3nc12,inactive
2,CCN(CC)c1ccc2c(C)cc(=O)oc2c1,inactive
3,CC1CCN(c2nnc(-c3ccccc3)c3ccccc23)CC1,inactive
4,Cc1cnc(-n2ncc(C(=O)N3CCN(C(C)C)CC3)c2-c2ccco2)nc1-c1ccc(F)cc1,inactive
5,CN(C)c1ccc(/C=c2\c3cc([N+](=O)[O-])ccc3n3c2cc(-c2ccccc2)[n+]3C)cc1,31.6 µM (active)
6,COc1ccc(/C=N/NC(=O)c2c(C)nc3ccc(Cl)cn23)cc1OC,inactive
7,Cc1ccc(OCCn2cc(/C=N/NC(=O)c3ccncc3)c3ccccc32)cc1,inactive
8,CCOC(=O)c1cc2c(=O)n3ccccc3nc2n(Cc2ccco2)/c1=N/C(=O)c1ccccc1OC,inactive
9,C=CC(=O)/N=c1\sc2ccccc2n1-c1ccccc1,37.7 µM (active)
10,O=C(Nc1ccn(CCCN2CCN(Cc3cccc4ccccc34)CC2)c(=O)n1)OCc1ccccc1,14.1 µM (active)
11,CCCCN1C(=O)c2cccc3cc(O)cc(c23)C1=O,inactive
12,CCc1nnc(NS(=O)(=O)c2ccc(N/C=C\C(=O)c3cccc(OC)c3)cc2)s1,inactive
13,Cc1cccn2c(=O)c3cc(C(=O)NCc4ccc(F)cc4)c(=N)n(CC4CCCO4)c3nc12 (stereo unspecified),inactive
14,COc1cc2cc(CNc3ccccc3)c(=O)n(CC(=O)Nc3ccccc3)c2cc1OC,inactive
15,CC1=[N+](C)c2c(ccc3cccnc23)C1(C)C,inactive
16,O=C(CN(C(=O)CCC(=O)Nc1nccs1)c1ccccc1F)NCc1ccc(F)cc1,inactive
17,O=C(c1cc2c(=O)n3ccccc3nc2s1)N1CCN(Cc2ccc3c(c2)OCO3)CC1,inactive
18,Cc1cc2oc(=O)cc(Cn3ncc(Cl)c(Cl)c3=O)c2cc1Cl,39.8 µM (active)
19,CC1CCCCC1NC(=O)COC(=O)c1c2c(nc3ccccc13)/C(=C/c1ccco1)CC2 (stereo unspecified),inactive
20,CC1=NNC(=O)/C1=C\c1cn(-c2ccccc2)nc1-c1ccc(Cl)cc1,10 µM (active)
21,N#C/C(=C\Nc1ccc2c[nH]nc2c1)c1nc(-c2ccc(Cl)cc2)cs1,inactive
22,Cc1cc(C)c(OCCN2CCOCC2)c(Cl)c1,inactive
23,CC(=O)Oc1ccc(-c2cc3c(OC(C)=O)cc(OC(C)=O)cc3oc2=O)cc1,inactive
24,COc1ccc(CCNC(=O)COc2ccc(S(=O)(=O)NC3CCCCC3)cc2Cl)cc1,35.5 µM (active)
25,Cc1nc(COc2ccccc2Cl)sc1-c1ccnc(N)n1,inactive
26,CCC(C)(C)c1ccc(OCCCC[n+]2cccc(C)c2C)c(C(C)(C)CC)c1,31.6 µM (active)

row,SMILES,Potency
1,C/C(=N/NC(=O)c1ccncc1)c1cc2ccc(O)cc2oc1=O,inactive
2,COc1ccc(CCN2C(=O)CC(C(N)=O)S/C2=N\c2ccccc2)cc1 (stereo unspecified),inactive
3,COc1cc(C(=O)NCCNc2nc3ccc(C)cc3cc2C#N)cc(OC)c1OC,inactive
4,Cc1ccccc1NC(=O)CN1C(=O)S/C(=C\c2ccc(-c3cccc(C(=O)O)c3C)o2)C1=O,inactive
5,Cc1c(Cc2ccccc2)c(=O)oc2c(C)c(OCC(=O)Nc3ccc(C#N)cc3)ccc12,inactive
6,CCOC(=O)c1sc2c(c1C)C(c1cccs1)C1=C(O)CCCC1=N2 (stereo unspecified),inactive
7,CCN(CC)c1ccc2cc(C(N)=O)/c(=N\NC(=O)c3ccncc3)oc2c1,inactive
8,Cc1cc(=O)oc2cc(NS(=O)(=O)c3ccc(F)cc3)ccc12,inactive
9,O=C(C[C@H]1C/C=C\C[C@@H](NC(=O)OCC2c3ccccc3-c3ccccc32)C(=O)O[C@@H](c2ccccc2)CNC1=O)N[C@H](CO)Cc1ccccc1,31.6 µM (active)
10,O=C(NCCN1C(=O)S/C(=C\c2ccc(Cl)c([N+](=O)[O-])c2)C1=O)C1=COCCO1,25.1 µM (active)
11,CSc1nc(Nc2ccc(F)cc2)cc(-c2ccccc2)n1,22.4 µM (active)
12,Cc1c(CCC(=O)NC2CC2)c(=O)oc2c(C)c(O)ccc12,inactive
13,Oc1ncnc(O)c1C(c1ccc(F)cc1)c1c(O)ncnc1O,inactive
14,COc1ccc(Nc2cc(C(=O)NCCCN(C)Cc3ccccc3)c3ccccc3n2)c(OC)c1,14.1 µM (active)
15,COc1ccc(C(=O)OCc2ccc(C)cc2)cc1S(=O)(=O)N1CCOCC1,inactive
16,CCCn1c(/C=C/c2cc[n+](C)cc2)nc2ccccc21,inactive
17,COc1ccccc1[C@H]1C(c2cccc(Cl)c2)=NN(c2ccccc2)[C@@H]1CO,inactive
18,COc1ccccc1-c1cc(C(F)(F)F)nc(S(=O)(=O)CCCC(=O)NCc2ccc(F)cc2)n1,26.7 µM (active)
19,O=c1c2ccccc2oc2cc(NCCCn3ccnc3)ccc12,inactive
20,C#CCOc1ccc(C2C3=C(CCCC3=O)N(CC(=O)O)C3=C2C(=O)CCC3)cc1Br,inactive
21,CC(=O)Nc1nn(CC(C)C)c2nc3ccc(C)cc3cc12,inactive
22,O=C(N/N=C/c1sc(N2CCOCC2)nc1-c1ccccc1)c1ccccc1Cl,inactive
23,N=c1c(C(=O)NC2CCCCC2)cc2c(=O)n3ccccc3nc2n1CC1CCCO1 (stereo unspecified),inactive
24,COc1ccc(C(=O)C(CCCCC(CN(C)C)C(=O)c2ccc(OC)cc2)CN(C)C)cc1 (stereo unspecified),31.6 µM (active)
25,CN(C)C(=O)c1cccc(-c2cccc(-c3nc(C(=O)NCc4ccccc4)cc4c3[C@@H](CCO)N([S+]([O-])C(C)(C)C)C4)c2)c1 (stereo partly specified),25.1 µM (active)
26,CC1CCN(CCCNC(=O)c2cc3c(Cl)nc4ccccc4c3s2)CC1,39.8 µM (active)

row,SMILES,Potency
1,CCCN(CC(=O)Nc1ccc(F)c(F)c1F)C(=O)CN1C(=O)NC2(CCCCC2)C1=O,inactive
2,COc1cc(C2CC(c3cccs3)=NN2C(=O)CCl)ccc1OC(F)F (stereo unspecified),39.8 µM (active)
3,CCCNC(=O)Cn1c(=O)/c(=C\c2ccc(-c3ccc([N+](=O)[O-])cc3)o2)s/c1=C\C(=O)C(C)(C)C,inactive
4,COc1ccc(CNC2=NC(=O)CC(C(=O)Nc3ccc([N+](=O)[O-])cc3C)S2)cc1 (stereo unspecified),inactive
5,CCCc1sc(N/N=C/c2ccccn2)nc1-c1ccc(Br)cc1,17.8 µM (active)
6,COc1cccc(C(=O)NC2CCN(CC(=O)NCc3ccccc3F)CC2)c1,inactive
7,CCCCN(C)CC(O)Cn1cc(/C=C/C(=O)c2ccc(Br)cc2)c2ccccc21 (stereo unspecified),inactive
8,O=C(c1cc2cc(Br)ccc2s1)N1CCOCC1,inactive
9,COc1ccc(C(=O)O/N=C(\N)Cc2ccc(Cl)c(Cl)c2)cc1OC,28.2 µM (active)
10,Cc1ccc2cccc(OCC(=O)Nc3ccc4c(c3)OCO4)c2n1,inactive
11,O=C(Oc1c(CN2CCOCC2)cc(Cl)c2cccnc12)c1ccccc1F,inactive
12,CN(c1ccccc1)c1ccc(/C=C/[N+](=O)[O-])cc1,25.1 µM (active)
13,O=C1c2cccc3c(N4CCCCC4)ccc(c23)C(=O)N1c1ccc(O)cc1,inactive
14,Cc1cccc(C)c1NC(=O)CN1C(=O)COc2ccccc21,inactive
15,COC(=O)C1=C(C)N(Cc2ccccc2)C(NCc2cccc(C(F)(F)F)c2)=N[C@H]1c1cccc(F)c1,17.8 µM (active)
16,CCN1C(N(C)CCc2c[nH]c3ccccc23)=N[C@@H](c2cccc(C(F)(F)F)c2)C(C(=O)OC)=C1C,31.6 µM (active)
17,Cc1ccc2sc(N(CCCN(C)C)C(=O)c3ccc(S(=O)(=O)N(C)Cc4ccccc4)cc3)nc2c1C,31.6 µM (active)
18,Clc1ccc(C(c2ccccc2)c2c[nH]c3ccccc23)s1 (stereo unspecified),31.6 µM (active)
19,Cc1cc(SCC(=O)Nc2cccnc2Cl)nc2ccccc12,inactive
20,Cc1nnsc1C(=O)NNC(=O)Nc1ccccc1,inactive
21,COc1cc(OC)c2c(OC)cccc2n1,inactive
22,COC(=O)c1cc(-n2cccc2)ccc1N1CCOCC1,inactive
23,CCOC(=O)c1c(NC(C)=O)sc2c1CCC(C=O)=C2Sc1ccccc1,39.8 µM (active)
